Screening results from PubChem.
HT1080NT lethal – qHTS for induction of synthetic lethality in tumor cells producing 2HG: qHTS for the HT-1080-NT fibrosarcoma cell line; HT-1080-NT fibrosarcoma viability, CellTiter-Glo ATP luminescence, 48 h; Potency, µM (doses to about 46.1 µM), actives largely listed as cytotoxic; actives 1.6% (n = 360,000); AID 686970, 2013;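 note: NT is the 2HG producing partner of a matched IDH1 knockdown line; nearly all actives have a fitted effect of over 55% in size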
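Fibrosarcoma NT cells, 750 per well in 5% FBS RPMI, were exposed to compound for 48 hours. Viability: CellTiter-Glo luminescence.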
KB-3-1 cytotox – qHTS assay for MDR1-selective chemotherapeutics: Primary screen using the parental adenocarcinoma cell KB-3-1; KB-3-1 viability, CellTiter-Glo ATP luminescence, 72 h; Potency, µM (highest dose often 46.1 µM), most hits filed as cytotoxic; actives 1.4% (n = 400,000); note: nearly all actives have a fitted effect of over 60% in size
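Cytotoxicity measured as CellTiter-Glo luminescence after 72 h at 37 C. Compound titrations were pinned onto drug-naive KB-3-1 parental adenocarcinoma cells grown in DMEM with 10% FBS, and normalized data fitted to concentration-response curves.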
MCF10A rereplic – A quantitative high throughput screen for small molecules that induce DNA re-replication in MCF 10a normal breast cells | Potency, µM (titrated, usually from 46.1 µM), actives largely listed as activators | actives 2.9% (n = 350,000) | MCF 10A DNA re-replication, Hoechst nuclear intensity, 48 h; note: nearly all actives have a fitted effect of over 50% in size
KB-V1 cytotox – qHTS assay for MDR1-selective chemotherapeutics: Primary screen using the drug-selected MDR subline cells KB-V1; KB-V1 MDR cells viability, CellTiter-Glo, 72 h; Potency, µM (series often up to 46.1 µM), hits mostly cytotoxic; actives 3.4% (n = 400,000); AID 1347076, 2019; note: nearly all actives have a fitted effect of over 60% in size
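Cells of the MDR subline KB-V1 are plated, dosed with compound at multiple concentrations, and incubated 72 h at 37 degrees C; CellTiter-Glo is then added and luminescence read after 10 min.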
HT1080 IDH1KD tx – qHTS for induction of synthetic lethality in tumor cells producing 2HG: qHTS for the HT-1080-IDH1KD cell line; HT-1080 IDH1 knockdown viability, ATP luminescence, 48 h; Potency, µM (titrated, usually from 46.1 µM), most hits filed as cytotoxic; actives 2% (n = 360,000); AID 686971, 2013
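IDH1KD HT-1080 cells, 750/well, RPMI + 5% FBS; compound pinned after 2 h settling; 48 h, 37 °C; CellTiter-Glo luminescence; % activity normalised to DMSO and no-cell wells; curves fitted, classed by r2 and efficacy.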
SW480 rereplic – A quantitative high throughput screen for small molecules that induce DNA re-replication in SW480 colon adenocarcinoma cells; SW480 DNA re-replication, Hoechst DNA content imaging, 48 h; Potency, µM (top dose mostly 46.1 µM), most hits filed as activators; actives 1.8% (n = 340,000); AID 624297, 2012; note: nearly all actives have a fitted effect of over 55% in size
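First, 250 cells per well were seeded. Next, compound or vehicle (23 nL) was pinned in, plates sat 48 hr at 37 C. Finally Hoechst was added for 40 min before fluorescence scanning.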
A number is an active result; n = inactive; u = inconclusive; x = not tested or not shown. Shown are actives, neighbours in structure and some others; about 8% of the full set was active somewhere. Calls come from the whole dose curve; as a rule, active = well fitted curve in the direction sought with a large enough effect; inconclusive = small, poorly fitted or top-dose-only effect, or another doubt; inactive = no such curve, though single readings can be large; an effect the other way counts as inactive or inconclusive.

SMILES | HT1080NT lethal | KB-3-1 cytotox | MCF10A rereplic | KB-V1 cytotox | HT1080 IDH1KD tx | SW480 rereplic
CCc1nc2ccc(C(=O)N(C)CC(=O)Nc3ccc(Cl)c(C(F)(F)F)c3)cc2nc1CC | u | n | u | n | 21µM | n
CCCNC(=O)Cn1nc(-c2ccc(F)cc2)c2cnc3ccc(F)cc3c21 | x | n | x | n | x | x
COc1ccc(C(=O)c2cn[nH]c2-c2ccc(C)cc2O)cc1 | n | n | n | u | n | n
Cc1cc(C)c2c(C)c(C(=O)Nc3c(C)n(C)n(-c4ccccc4)c3=O)oc2c1 | n | n | n | 8.2µM | n | n
CCCS(=O)(=O)Nc1ccc(Nc2c3ccccc3nc3ccccc23)c(OC)c1 | n | u | n | 23.1µM | u | 7.31µM
COc1ccc(-n2cnc3cc(NC(=O)c4ccco4)ccc32)cc1 | n | u | n | 16.4µM | n | n
CCOC(=O)C1=C(C)NC(=S)N(C(C)=O)C1c1ccc(Cl)cc1 (stereo not given) | u | n | n | n | 13µM | n
COc1ccc(-c2csc(NC3OC(=O)c4c3ccc(OC)c4OC)n2)cc1OC (stereo not given) | 2.1µM | n | u | n | 2.6µM | n
O=S(=O)(c1ccc(F)cc1)N1CCC2(CC1)OCCO2 | n | n | n | u | n | n
O=C(NCCc1ccccc1)C1CCC(=O)N(Cc2cccc(C(F)(F)F)c2)C1 (stereo not given) | n | x | n | x | n | n
CC(=O)N1CCC2(CC1)OC(=O)C(C)=C2C(=O)NCc1cccc(Cl)c1 | x | n | x | n | x | x
O=C(NC(c1ccccc1)c1ccc2ccccc2n1)C1CCN(CCOc2ccc(Cl)cc2)CC1 (stereo not given) | 3.7µM | u | x | u | 4.1µM | x
O=C(/C=C/c1cccc([N+](=O)[O-])c1)Nc1ccc(NC(=O)c2cccs2)cc1 | n | n | n | n | n | n
C=C(C(=O)c1ccccc1)C(C)CC(=O)c1ccccc1 (stereo not given) | n | n | u | n | 20.6µM | 20.6µM
O=C1c2ccccc2C2=Nc3ccccc3SC(c3cccc(F)c3)C12 (stereo not given) | u | 21µM | 12µM | 16µM | u | u
CO[C@H]1[C@H](O[C@H]2O[C@@H](C)[C@@H](O[C@@H]3C[C@](C)(O)[C@H](OC(=O)CC(C)C)[C@H](C)O3)[C@@H](N(C)C)[C@@H]2O)[C@@H](CC=O)C[C@@H](C)[C@@H](O)/C=C\C=C/C[C@@H](C)OC(=O)C[C@H]1OC(C)=O | x | x | n | x | x | n
Cc1ccc(Nc2cc(C)nn2-c2nc(C)cc(=O)[nH]2)cc1 | u | 1.4µM | u | u | u | u
NC(=O)c1ccc(NC(=O)C#Cc2ccccc2)cc1 | 20.6µM | 23.1µM | u | n | 16.4µM | 14.6µM
COC(=O)c1ccccc1NC(=O)CCCS(=O)(=O)c1nc(-c2ccccc2OC)cc(C(F)(F)F)n1 | x | n | x | n | x | x
COc1ccccc1-n1cnc2c(c1=O)c1nc3ccccc3nc1n2-c1ccc(C)cc1 | n | n | n | u | n | n
CC(Sc1ccsc1[N+](=O)[O-])C(=O)NCc1ccco1 (stereo not given) | n | n | n | n | n | n
Cc1cc(N/N=C/c2ccncc2)nc2ccccc12 | n | u | n | 6.51µM | n | n
CC(C)OCCCNC(=O)c1cccs1 | n | n | n | n | n | n
COc1ccccc1C(=O)Nc1cc2c(cc1N1CCCCC1)n(C)c(=O)n2C | x | n | x | n | x | x
COc1cccc(/C=N/NC(N)=S)c1OCc1ccccc1Cl | n | n | u | n | u | n
SMILES | HT1080NT lethal | KB-3-1 cytotox | MCF10A rereplic | KB-V1 cytotox | HT1080 IDH1KD tx | SW480 rereplic
Cc1oc(-c2ccc(Cl)cc2)nc1CS(=O)CC(=O)NCCCN1CC(C)CC(C)C1 (stereo not given) | 16.4µM | n | n | n | u | u
CNC(=O)c1ccc2nc(-c3ccccc3)c(-c3ccccc3)nc2c1 | x | n | x | n | x | x
CS(=O)(=O)Oc1ccc(Br)cc1/C=C1/N=C(c2ccco2)OC1=O | n | n | n | n | n | n
COc1ccc(O)c(/C=c2/sc3nc4cc(C)c(C)cc4n3c2=O)c1 | u | u | n | 18µM | u | n
Cc1cc(NS(=O)(=O)c2ccc(NC(=O)COc3ccc(Cl)cc3)cc2)nc(C)n1 | x | n | x | n | x | x
O=C(CCCOc1ccc(Cl)cc1Cl)Nc1cc(S(=O)(=O)N2CCOCC2)ccc1N1CCOCC1 | n | n | n | 6.5µM | n | n
CCO[C@@H]1OC(C(=O)N2CCN(Cc3ccccc3)CC2)=C[C@H](C2CC2)[C@H]1CCCO | n | n | n | n | n | n
COc1cccc(C2CC(c3c(-c4ccccc4)c4cc(Cl)ccc4[nH]c3=O)=NN2S(C)(=O)=O)c1OC (stereo not given) | u | u | u | u | 18µM | u
CCN(CC)CCn1c2ccccc2c2cnc(N)c(C#N)c21 | n | 23.1µM | u | u | u | u
C[C@]12C=C[C@H](O)CC1=CCC1C2CC[C@@]2(C)C1CCC21OCCO1 (stereo not given in full) | n | n | 20.6µM | u | n | u
CN1CCN(c2nc3ccccc3nc2NS(=O)(=O)c2ccc(Br)cc2)CC1 | n | n | n | n | n | n
CCC(C)NC(=O)c1cn(CC)c2ccc(S(=O)(=O)N3CCCCCC3)cc2c1=O (stereo not given) | n | n | n | u | n | n
CCn1ccc2cc(S(=O)(=O)N3CCCN(C(=O)Nc4cc(Cl)ccc4C)CC3)ccc21 | x | n | x | u | x | x
O=C(CCC(=O)Nc1ccc(F)cc1)N/N=C/c1ccc(O)cc1O | n | n | n | n | n | 9.2µM
CC(=O)Nc1ccc(S(=O)(=O)Nc2nc3ccccc3nc2N2CCc3ccccc3C2)cc1 | n | n | n | 9.2µM | n | u
CCC(C)NC(=O)c1c(C)oc2ncn(CC(C)C)c(=O)c12 (stereo not given) | x | n | x | n | x | x
CN(C)S(=O)(=O)N1CCc2ccc(NC(=O)c3ccc(C(F)(F)F)cc3)cc2C1 | 16.4µM | u | n | u | u | n
ClCc1nc2ccccc2c2ccccc12 | 5.8µM | u | u | u | 18.4µM | 18.4µM
COc1ccccc1Cc1c(-c2ccc(F)cc2)nc2ccc(Cl)cn12 | n | n | x | n | n | x
N#C/C(=C\c1ccccc1C(F)(F)F)C(=O)Nc1ccccc1 | n | n | n | n | n | n
